Test results from PubChem BioAssay (NCATS).
Results filed as inconclusive are left out. Where a call stands in place of a potency, no number is given. Active and inactive are the calls of the source. Calls follow the shape of the dose curve; as a rule, active = well fitted cell-killing curve with a large enough effect; inconclusive = small, poorly fitted or top-dose-only effect; inactive = flat fitted curve, though single readings scatter.

Experiment: qHTS assay to identify small molecule inhibitors of chordoma cells - UCH-2 (AID 1259356)
Settings: UCH-2 chordoma viability, CellTiter-Glo ATP luminescence, 48 h; series mostly up to 46.1 µM
From the text: NIH Chemical Genomics Center [NCGC]
Chordoma is a rare and slow growing tumor that can occur anywhere along the spine, from the base of the skull to the tailbone. Current treatment options for chordoma is surgery and radiation therapy for those who are not candidates for surgery. But chordomas tend to return in the same location or surrounding areas of the original tumor after surgery and/or radiation. Chemotherapy can slow down the progression of the tumor. As chordoma is slow growing, the general cytotoxic agents that kill fast growing cells are ineffective, and some patients have been reported to respond to molecularly targeted drugs.
NCATS Pharmaceutical Collection (NPC) containing approximately 3000 clinically approved and investigational drugs were used to screen at 15 concentrations in a chordoma cell lines, UCH-2, to identify small molecule compounds that can inhibit chordoma cell growth.
NCGC Assay Protocol Summary:
Human chordoma cell line UCH-2 was dispensed at 800 per well in 4uL of culture medium into white solid bottom 1536-well plates (Corning Life Sciences, Corning, NY) using a Multidrop Combi (Thermo Scientific, Waltham, MA) dispenser. The assay plates were incubated at 37 C and 5% CO2 for an overnight, and then 23nL of compounds dissolved in DMSO and positive control were transferred using a Pintool station (Wako, San Diego, CA). Compound treatment was followed by the addition of 1uL of the combination compounds (1uM Auranofin, 500nM each of Camptothecin, Doxorubicin, Rubitecan, and Topotecan) and assay medium to each well of the assay plates using Flying Reagent Dispenser (FRD, Aurora Discovery, San Diego, CA). The assay plates were incubated at 37 C and 5% CO2 for 48hr. Then 5uL of CellTiter-Glo reagent (Promega Corporation, Madison, WI) was added to each well of the assay plates using FRD. After 30min incubation at room temperature, the luminescence signal was quantified using a ViewLux plate reader (PerkinElmer, Shelton, CT).

Question: With `COc1cc(/C=C/C(=O)N2CCN(CC(=O)N3CCCC3)CC2)cc(OC)c1OC` as the compound, how does the Potency read?
Answer: Its Potency is “inactive”.

Question: For `CC1(C)[C@@H](O)CC[C@]2(C)[C@H]3C(=O)C=C4[C@@H]5C[C@@](C)(C(=O)O)CC[C@]5(C)CC[C@@]4(C)[C@]3(C)CC[C@@H]12`, which Potency is on record?
Answer: The Potency was “inactive”.

Question: Which Potency does the source give for `CCCCC1C(=O)N(c2ccccc2)N(c2ccc(O)cc2)C1=O` (stereo not given) here?
Answer: Its Potency is “inactive”.

Question: With `CN1CC(=O)N/C1=N/C(=O)Nc1cccc(Cl)c1` as the compound, how does the Potency read?
Answer: Its Potency is “inactive”.

Question: Which Potency does the source give for `COC(=O)[C@H]1[C@H]2C[C@@H]3c4[nH]c5cc(OC)ccc5c4CCN3C[C@H]2C[C@@H](OC(=O)/C=C/c2cc(OC)c(OC)c(OC)c2)[C@@H]1OC` here?
Answer: Its Potency is “inactive”.

Question: For `O=C(OCc1ccccc1)c1ccccc1`, which Potency is on record?
Answer: The Potency was “inactive”.

Question: Which Potency does the source give for `CN(C)CCn1nnnc1SCC1=C(C(=O)O)N2C(=O)[C@@H](NC(=O)Cc3csc(N)n3)[C@H]2SC1` here?
Answer: The Potency was “inactive”.

Question: For `C=CCN1C(=O)C(CC(C)C)NC1=S` (stereo not given), which Potency is on record?
Answer: The Potency was “inactive”.

Question: Which Potency does the source give for `CCOC(=O)c1ccccc1O` here?
Answer: The Potency was “inactive”.

Question: For `NC(=O)C(c1ccccc1)(c1ccccc1)[C@@H]1CCN(CCc2ccc3c(c2)CCO3)C1`, which Potency is on record?
Answer: Its Potency is “inactive”.

Question: For `COc1ccc(-c2cc(=S)ss2)cc1`, which Potency is on record?
Answer: The Potency was “inactive”.

Question: For `Nc1ccc(O)c(C(=O)O)c1`, which Potency is on record?
Answer: Its Potency is “inactive”.

Question: Which Potency does the source give for `Cc1c(C(=O)O)c(O)cc2c1C(=O)c1c(O)c([C@@H]3O[C@H](CO)[C@@H](O)[C@H](O)[C@H]3O)c(O)c(O)c1C2=O` here?
Answer: The Potency was “inactive”.

Question: With `CO/N=C(\C(=O)N[C@@H]1C(=O)N2C(C(=O)O)=C(COC(C)=O)CS[C@H]12)c1csc(N)n1` (stereo in doubt) as the compound, how does the Potency read?
Answer: Its Potency is “inactive”.

Question: For `O=C(O)COc1ccc(C(=O)c2cccs2)c(Cl)c1Cl`, which Potency is on record?
Answer: Its Potency is “inactive”.

Question: With `Cc1ccc(O)c(-n2nc3ccccc3n2)c1` as the compound, how does the Potency read?
Answer: The Potency was “inactive”.

Question: With `O=C(O)c1cc(O)c(O)c(O)c1` as the compound, how does the Potency read?
Answer: The Potency was “inactive”.

Question: For `Nc1c(CC(=O)O)cccc1C(=O)c1ccc(Br)cc1`, which Potency is on record?
Answer: Its Potency is “inactive”.

Question: Which Potency does the source give for `CC1(C)S[C@@H]2[C@H](NC(=O)[C@H](NC(=O)N3CCN(S(C)(=O)=O)C3=O)c3ccccc3)C(=O)N2[C@H]1C(=O)O` here?
Answer: The Potency was “inactive”.

Question: For `C=CC(N)CCC(=O)O` (stereo not given), which Potency is on record?
Answer: Its Potency is “inactive”.

Question: With `C#C[C@]1(O)CC[C@H]2[C@@H]3CCc4cc(O)ccc4[C@H]3CC[C@@]21C` as the compound, how does the Potency read?
Answer: Its Potency is “inactive”.

Question: With `O=C(O)/C=C/C(O)c1ccc(Cl)cc1` (stereo not given) as the compound, how does the Potency read?
Answer: Its Potency is “inactive”.

Question: For `CCCCCCCCCCCCCCCCCC(=O)O`, which Potency is on record?
Answer: The Potency was “inactive”.

Question: Which Potency does the source give for `C[S+](CC[C@H](N)C(=O)O)C[C@H]1O[C@@H](n2cnc3c(N)ncnc32)[C@H](O)[C@@H]1O` (stereo not given in full) here?
Answer: Its Potency is “inactive”.

Question: Which Potency does the source give for `Nc1ccc(C(=O)O)c(O)c1` here?
Answer: Its Potency is “inactive”.

Question: With `CC1(C)C[C@@H]1C(=O)N/C(=C\CCCCSC[C@H](N)C(=O)O)C(=O)O` as the compound, how does the Potency read?
Answer: Its Potency is “inactive”.

Question: For `CN1[C@@H]2CC[C@H]1CC(OC(c1ccccc1)c1ccccc1)C2` (stereo not given in full), which Potency is on record?
Answer: Its Potency is “inactive”.

Question: With `C=C(Nc1ccc(OCC)cc1)Nc1ccc(OCC)cc1` as the compound, how does the Potency read?
Answer: Its Potency is “inactive”.

Question: For `CCCCCCCCCCCCCCCC(=O)OC(C)C`, which Potency is on record?
Answer: The Potency was “inactive”.

Question: Which Potency does the source give for `O=C1CN(/N=C/c2ccc([N+](=O)[O-])o2)C(=O)N1` here?
Answer: The Potency was “inactive”.

Question: For `CO[C@H]1C[C@@H]2CC[C@@H](C)[C@@](O)(O2)C(=O)C(=O)N2CCCC[C@H]2C(=O)O[C@H]([C@H](C)C[C@@H]2CC[C@@H](O)[C@H](OC)C2)CC(=O)[C@H](C)C=C(C)[C@@H](O)[C@@H](OC)C(=O)[C@H](C)C[C@H](C)/C=C/C=CC=C1C`, which Potency is on record?
Answer: Its Potency is “inactive”.

Question: With `O=C(Nc1ccc(C(=O)O)c(O)c1)c1ccccc1` as the compound, how does the Potency read?
Answer: The Potency was “inactive”.

Question: For `CN(C)[C@@H]1C(=O)C(C(=O)NCN2CCCC2)=C(O)[C@@]2(O)C(=O)C3=C(O)c4c(O)cccc4[C@@](C)(O)C3C[C@@H]12` (stereo not given in full), which Potency is on record?
Answer: The Potency was “inactive”.

Question: With `CC1(C)S[C@@H]2[C@H](NC(=O)[C@H](N)c3ccc(O)cc3)C(=O)N2[C@H]1C(=O)O` as the compound, how does the Potency read?
Answer: Its Potency is “inactive”.

Question: With `Cc1[nH]cnc1CN1CCc2c(c3ccccc3n2C)C1=O` as the compound, how does the Potency read?
Answer: The Potency was “inactive”.

Question: Which Potency does the source give for `CC(C(=O)O)c1ccc2c(c1)[nH]c1ccc(Cl)cc12` (stereo not given) here?
Answer: Its Potency is “inactive”.

Question: With `Cc1cc(O)c2ccccc2c1O` as the compound, how does the Potency read?
Answer: Its Potency is “inactive”.

Question: Which Potency does the source give for `COc1cc(NC(C)CCCN)c2ncccc2c1` (stereo not given) here?
Answer: Its Potency is “inactive”.

Question: Which Potency does the source give for `O=C(O)[C@H](O)[C@@H](O)[C@H](O)[C@H](O)CO` here?
Answer: Its Potency is “inactive”.

Question: Which Potency does the source give for `N=c1ccn2c(n1)O[C@H]1[C@H](O)[C@@H](CO)O[C@H]12` here?
Answer: The Potency was “inactive”.
